# Results from PubChem BioAssay (NCI).
# Compounds without any hit were thinned out: in the full panel of roughly 79,000, 15% have a hit. Activity calls are given as the source filed them. Cut-off read from the data, not from the text of the source: active = growth inhibition above about 70%; inactive = the rest.
# Assay: NCI Yeast Anticancer Drug Screen. Data for the sgs1 mgt1 strain (AID 161);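 note: 0% = growth of cultures given vehicle only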
# Settings: S. cerevisiae sgs1 mgt1 strain, at 50.0 µM, stronger effect = higher value
# In short: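 Genetically altered yeast, compound exposure, growth inhibition relative to vehicle.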
row,SMILES,growth inhibition
1,Cc1nc(N/N=C/c2ccccc2Cl)[nH]c(=O)c1CCO,-17.4% (inactive)
2,CSCCC(NC=O)C(=O)O (stereo not given),7.9% (inactive)
3,S=C1CC(c2ccccc2)Sc2ccccc2N1 (stereo not given),13.9% (inactive)
4,C/C(=N/O)c1sc(-c2nc(C)c(/C(C)=N\O)s2)nc1C,4.7% (inactive)
5,CCCCCC1NC(C)(C)CO1 (stereo not given),-0.85% (inactive)
6,CCCC1SCC(C)(C)NC1=O (stereo not given),-1.9% (inactive)
7,OC1C=COC2COC(c3ccccc3)OC12 (stereo not given),6.1% (inactive)
8,CCCCCCCCSc1nc2ccc(N=Cc3ccccc3O)cc2s1,73.3% (active)
9,COC1CCC2(C)C3CCC4C(=CCC5C(C)(C)C(=O)CCC45C)CC3(C)CCC2C1(C)C (stereo not given),-8.55% (inactive)
10,CCOC(=O)CS(=O)(=O)C1CCCCC1c1cc(OC)c(OC)c(OC)c1 (stereo not given),-5% (inactive)
11,CN1CCN(C(=S)N(C(=O)c2ccc(Cl)cc2)C2CCCCC2)CC1,-54.8% (inactive)
12,COC(OC)c1cccc2c1C(=O)CCC1(O)c3ccccc3C1C2 (stereo not given),-38.9% (inactive)
13,CC(=O)NC1C(=O)N(c2ccccc2)N=C1C (stereo not given),-0.7% (inactive)
14,Fc1ccc(CSC(=S)Nc2ccc(I)cc2)cc1,99.2% (active)
15,C/C(=C\c1ccccc1)C(=O)c1ccccc1,1.3% (inactive)
16,CC(C)(C)NC(=O)NCc1ccc(Cl)cc1,-12.1% (inactive)
17,CCC(=O)n1cc2ccc([N+](=O)[O-])cc2n1,-4% (inactive)
18,CC(C)CCC[C@@H](C)[C@H]1CC[C@H]2[C@@H]3CC[C@H]4C[C@@H](CCC=C(c5cc(Cl)c(O)c(C(=O)O)c5)c5cc(Cl)c(O)c(C(=O)O)c5)CC[C@]4(C)[C@H]3CC[C@]12C,11.4% (inactive)
19,CCCCS(=O)(=O)CCCC,-10.2% (inactive)
20,CN1C(c2ccccc2)=C(C#N)C(=O)CC(c2ccco2)N1C (stereo not given),4.65% (inactive)

row,SMILES,growth inhibition
1,COc1ccc(-c2nc(N)nc3c2CN(CCCC(=O)O)C3=O)cc1,-4.25% (inactive)
2,O=C(O)CCC(=O)Nc1cc(C(F)(F)F)ccc1Cl,7.8% (inactive)
3,C=C1OC(c2ccccc2NC)=NC12CCCCC2,-9.9% (inactive)
4,COc1cc(N=Nc2c(Cl)cc([N+](=O)[O-])cc2Cl)c(OC)cc1N=Nc1ccc(N)nc1N,7.05% (inactive)
5,CSC(=N\N=C\c1c(F)cccc1Cl)/N=C/N(C)C,12.7% (inactive)
6,CCCCCN1C(=O)N=NC1=S,19.2% (inactive)
7,COc1cc2c(c(OC)c1OC)-c1ccc(OC)c(=O)cc1[C@@H](NC(=O)c1ccccc1)CC2,18.7% (inactive)
8,C[N+]1(C)CC=C(N2CCOCC2)CC1,-18.8% (inactive)
9,CCCCC[N+](CCCCC)(CCCCC)CCCCC,-27.4% (inactive)
10,O=P(c1ccccc1)(c1ccccc1)C(O)c1ccc(F)cc1 (stereo not given),7.4% (inactive)
11,Nc1nc2[nH]c(=O)c(C(=O)O)nc2c(=O)[nH]1,-5.05% (inactive)
12,COc1cc2nncc(SCc3ccc(Cl)cc3)c2cc1OC,-0.55% (inactive)
13,Cc1ccccc1-c1c2ccccc2cc2c1ccc1ccccc12,-5.05% (inactive)
14,CCOC(=O)CC(C)C(C(=O)OCC)C(=O)OCC (stereo not given),-9.15% (inactive)
15,CCCc1cc(=O)oc2c3c(c4c(c12)OC(C)(C)C=C4)OC(C)[C@H](C)[C@@H]3O (stereo not given in full),32% (inactive)
16,O=C(O)C12C3CCC(CC3)C1(C(=O)O)C1CCC2C1 (stereo not given),-12.1% (inactive)
17,CNC(=O)OCc1c(COC(=O)NC)c(-c2ccc(F)cc2)n2c1CCC2,-15.9% (inactive)
18,NNC(=O)c1oc2ccccc2c1CN(CCO)CCO,3.45% (inactive)
19,CC(=O)O[C@H]1CC[C@]2(C)C3CC[C@]4(C)C([C@H](C)CCCC(C)C)CCC4[C@]3(/C=N/O)n3c(=O)n(-c4ccccc4)c(=O)n3[C@]2(/C=N\O)C1 (stereo not given in full),28.8% (inactive)
20,CCOC(=O)Nc1ccccc1F,-3.95% (inactive)

# Assay: NCI Yeast Anticancer Drug Screen. Data for the cln2 rad14 strain (AID 165);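 note: 0% = growth equal to vehicle treated cultures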
# Settings: S. cerevisiae cln2 rad14 strain, at 50.0 µM, stronger effect = higher value
# In short: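 The screen exposed genetically defined yeast (cln2 rad14) to test compounds and scored growth inhibition relative to vehicle-treated controls.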
row,SMILES,growth inhibition
1,Cc1nc(N/N=C/c2ccccc2Cl)[nH]c(=O)c1CCO,12.2% (inactive)
2,CSCCC(NC=O)C(=O)O (stereo not given),1.05% (inactive)
3,S=C1CC(c2ccccc2)Sc2ccccc2N1 (stereo not given),1.8% (inactive)
4,C/C(=N/O)c1sc(-c2nc(C)c(/C(C)=N\O)s2)nc1C,4.85% (inactive)
5,CCCCCC1NC(C)(C)CO1 (stereo not given),1.95% (inactive)
6,CCCC1SCC(C)(C)NC1=O (stereo not given),-18.4% (inactive)
7,OC1C=COC2COC(c3ccccc3)OC12 (stereo not given),-21.1% (inactive)
8,CCCCCCCCSc1nc2ccc(N=Cc3ccccc3O)cc2s1,53.6% (inactive)
9,COC1CCC2(C)C3CCC4C(=CCC5C(C)(C)C(=O)CCC45C)CC3(C)CCC2C1(C)C (stereo not given),-12.8% (inactive)
10,CCOC(=O)CS(=O)(=O)C1CCCCC1c1cc(OC)c(OC)c(OC)c1 (stereo not given),-6.7% (inactive)
11,CN1CCN(C(=S)N(C(=O)c2ccc(Cl)cc2)C2CCCCC2)CC1,-26.4% (inactive)
12,COC(OC)c1cccc2c1C(=O)CCC1(O)c3ccccc3C1C2 (stereo not given),-0.4% (inactive)
13,CC(=O)NC1C(=O)N(c2ccccc2)N=C1C (stereo not given),22.6% (inactive)
14,Fc1ccc(CSC(=S)Nc2ccc(I)cc2)cc1,99.2% (active)
15,C/C(=C\c1ccccc1)C(=O)c1ccccc1,-3.15% (inactive)
16,CC(C)(C)NC(=O)NCc1ccc(Cl)cc1,-29.6% (inactive)
17,CCC(=O)n1cc2ccc([N+](=O)[O-])cc2n1,-57.8% (inactive)
18,CC(C)CCC[C@@H](C)[C@H]1CC[C@H]2[C@@H]3CC[C@H]4C[C@@H](CCC=C(c5cc(Cl)c(O)c(C(=O)O)c5)c5cc(Cl)c(O)c(C(=O)O)c5)CC[C@]4(C)[C@H]3CC[C@]12C,-4.2% (inactive)
19,CCCCS(=O)(=O)CCCC,0.6% (inactive)
20,CN1C(c2ccccc2)=C(C#N)C(=O)CC(c2ccco2)N1C (stereo not given),10.9% (inactive)

row,SMILES,growth inhibition
1,COc1ccc(-c2nc(N)nc3c2CN(CCCC(=O)O)C3=O)cc1,-30.8% (inactive)
2,O=C(O)CCC(=O)Nc1cc(C(F)(F)F)ccc1Cl,25.1% (inactive)
3,C=C1OC(c2ccccc2NC)=NC12CCCCC2,-2.65% (inactive)
4,COc1cc(N=Nc2c(Cl)cc([N+](=O)[O-])cc2Cl)c(OC)cc1N=Nc1ccc(N)nc1N,5.9% (inactive)
5,CSC(=N\N=C\c1c(F)cccc1Cl)/N=C/N(C)C,14.8% (inactive)
6,CCCCCN1C(=O)N=NC1=S,2.7% (inactive)
7,COc1cc2c(c(OC)c1OC)-c1ccc(OC)c(=O)cc1[C@@H](NC(=O)c1ccccc1)CC2,-0.05% (inactive)
8,C[N+]1(C)CC=C(N2CCOCC2)CC1,-30% (inactive)
9,CCCCC[N+](CCCCC)(CCCCC)CCCCC,8.4% (inactive)
10,O=P(c1ccccc1)(c1ccccc1)C(O)c1ccc(F)cc1 (stereo not given),2.1% (inactive)
11,Nc1nc2[nH]c(=O)c(C(=O)O)nc2c(=O)[nH]1,-16.6% (inactive)
12,COc1cc2nncc(SCc3ccc(Cl)cc3)c2cc1OC,-11% (inactive)
13,Cc1ccccc1-c1c2ccccc2cc2c1ccc1ccccc12,-20.9% (inactive)
14,CCOC(=O)CC(C)C(C(=O)OCC)C(=O)OCC (stereo not given),4.15% (inactive)
15,CCCc1cc(=O)oc2c3c(c4c(c12)OC(C)(C)C=C4)OC(C)[C@H](C)[C@@H]3O (stereo not given in full),8.85% (inactive)
16,O=C(O)C12C3CCC(CC3)C1(C(=O)O)C1CCC2C1 (stereo not given),-24.1% (inactive)
17,CNC(=O)OCc1c(COC(=O)NC)c(-c2ccc(F)cc2)n2c1CCC2,18.7% (inactive)
18,NNC(=O)c1oc2ccccc2c1CN(CCO)CCO,-2.45% (inactive)
19,CC(=O)O[C@H]1CC[C@]2(C)C3CC[C@]4(C)C([C@H](C)CCCC(C)C)CCC4[C@]3(/C=N/O)n3c(=O)n(-c4ccccc4)c(=O)n3[C@]2(/C=N\O)C1 (stereo not given in full),9.7% (inactive)
20,CCOC(=O)Nc1ccccc1F,-6.15% (inactive)
